Source: PubChem (Johns Hopkins Ion Channel Center)
Only some compounds are listed: those with a hit (about 1.6% of all), similar ones and a draw of the others.
KCNQ2 inh: inhibitors of rat KCNQ2 potassium channel; CHO-K1 KCNQ2, FluxOR thallium flux, 20 min; stronger effect = lower value; B-score at 10 µM; 310,000 compounds, 1.1% hits; AID 2156;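 active = fluorescence ratio B-score at most minus 3 library SDs, with starting brightness B-score within 2 library SDs, cut at about -5.5 in these data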
KCNQ2 pot: potentiators of rat KCNQ2 potassium channel. O88943. CHO-K1 KCNQ2, FluxOR thallium flux fluorescence; stronger effect = higher value. B-score at 10 µM. 310,000 compounds, 0.54% hits. AID 2239;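 active = fluorescence ratio B-score at least 3 SD of library B-scores, with initial fluorescence B-score within 3 of them, cut at about 5.3 in these data; same plate scores as AID 2156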;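 note: B-score of peak minus minimum over baseline fluorescence ratio after K+ and Tl+ stimulus; positive B-score means potentiation of KCNQ2 with more thallium influx and brighter signal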
Kir21 confirm: confirmation of mouse Kir2.1 potassium channel inhibitors | Tl flux remaining, % of negative control (stronger effect = lower value), % at 10 µM | 2,300 compounds, 41% hits | Kir2.1-expressing cells, FluxOR thallium flux fluorescence; stronger effect = lower value | shares compounds with KCNQ2 pot;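 active = Primary-screen hit whose thallium flux fell at least 3 control SD below untreated wells in both duplicates, with normal baseline fluorescence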;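 note: 0% = blank wells without stimulus and 100% = stimulated no-compound controls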
Target sequence (P35561 whole entry, looked up): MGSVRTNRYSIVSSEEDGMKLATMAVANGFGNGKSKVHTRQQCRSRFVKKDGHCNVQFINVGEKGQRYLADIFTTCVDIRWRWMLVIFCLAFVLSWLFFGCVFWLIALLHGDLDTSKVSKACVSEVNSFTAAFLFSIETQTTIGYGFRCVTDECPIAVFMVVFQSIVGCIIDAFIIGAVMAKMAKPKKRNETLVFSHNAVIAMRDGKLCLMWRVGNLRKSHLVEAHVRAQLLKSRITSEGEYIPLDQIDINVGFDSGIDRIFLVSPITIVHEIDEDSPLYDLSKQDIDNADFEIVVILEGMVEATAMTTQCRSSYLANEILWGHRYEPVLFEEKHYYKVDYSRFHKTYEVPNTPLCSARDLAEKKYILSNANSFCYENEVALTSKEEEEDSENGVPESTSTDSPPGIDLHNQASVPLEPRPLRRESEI
HEK293 Tl flux: alters thallium flux in parental HEK293 cells, Kir2.1 counter-screen | FluxOR thallium flux fluorescence; 0% = unstimulated blank wells | 2,300 compounds, 19% hits | shares compounds with KCNQ2 pot | FluxOR signal as % of negative control (100 = no effect), % at 10 µM;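 active = dye signal at least 3 control SD above or below untreated wells in both duplicates, raw fluorescence within 3, either direction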;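 note: percent is based on the flux ratio of peak minus minimum fluorescence over baseline F0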
CHO-K1 ctr: counter-screen for KCNQ2 potentiators: effect in parental CHO-K1 cells. shares compounds with KCNQ2 pot. AID 2282. 1,200 compounds, 43% hits. activity increase over 3SD of controls, % at 10 µM. FluxOR thallium flux fluorescence; zero = vehicle mean+3SD, 100% = vehicle-minus-blank window;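 active = signal rise of at least 3 SD above the untreated control mean, in both duplicate wells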;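 note: counter screen of KCNQ2 potentiator hits so any rise reflects channel-independent effects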
KCNQ1 sel pot: human KCNQ1 counter-target activity of KCNQ2 potentiators; shares compounds with KCNQ2 pot; CHO KCNQ1 stable, FluxOR thallium flux fluorescence; beyond 3SD, as % of vehicle-control signal; activation over 3SD threshold, % at 10 µM; 1,200 compounds, 28% hits; AID 2283;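 active = fluorescence ratio rise of at least 3 SD of vehicle wells above their mean, in both replicate wells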;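 note: 0% = vehicle mean plus 3 SD and 100% = vehicle minus unstimulated blank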
KCNQ2 pot conf: confirmation of rat KCNQ2 potassium channel potentiators; CHO-KCNQ2 cells, FluxOR thallium flux fluorescence; potentiation, less the hit threshold, % at 10 µM; 1,200 compounds, 68% hits; shares compounds with KCNQ2 pot;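 active = fluorescence ratio rising 3 SD or more over the vehicle control mean in both replicates, plus primary screen hit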;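 note: peak minus minimum thallium fluorescence divided by baseline after K/Tl stimulus; 0% = vehicle mean plus 3 SD and 100% = vehicle minus unstimulated blank difference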
Kir2-1 sel: selectivity of KCNQ2 potentiators: effect on mouse Kir2.1 | 1,200 compounds, 2% hits | HEK293 Kir2.1, FluxOR thallium flux fluorescence | AID 2345 | activity over 3SD threshold, % at 10 µM | shares compounds with KCNQ2 pot;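 active = fluorescence ratio rise of at least 3 SD above the vehicle-control mean, seen in both replicates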;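 note: 0% = vehicle mean plus 3 SD and 100% = vehicle minus no-stimulus blank window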
KCNQ2 W236L pot: rat KCNQ2 W236L mutant potentiation by KCNQ2 potentiators | current increase over 3SD of negative controls (%), stronger effect = higher value, % at 25 µM | 940 compounds, 10% hits | shares compounds with KCNQ2 pot | AID 2558 | CHO KCNQ2-W236L, automated patch clamp current;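 active = current increase at least 3 SD of the untreated controls above them in both duplicate recordings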
The depositor's hits bear a star; i = inactive; x = not tested or not shown.

SMILES | KCNQ2 inh | KCNQ2 pot | Kir21 confirm | HEK293 Tl flux | others
CN(C)S(=O)(=O)c1cccc(N2C(=O)CC3(CCCCC3)CC2=O)c1 | i | x | x | x
CCN(CC)S(=O)(=O)c1ccc(NC(=O)COC(=O)c2ccc(NC(=O)CC#N)cc2)cc1 | i | 0.85 | x | x
COCCCNCCCCOc1c(Cl)cc(C)cc1Br | i | x | 43.5%* | i
COc1ccc(C(O)P(=O)(OCCC(C)C)c2ccc(N(C)C)cc2)cc1 (configuration not stated) | i | x | x | x
COc1ccc(Nc2nc(NCC3CCCO3)c3ccccc3n2)c(OC)c1 (configuration not stated) | i | x | 30.0%* | i
CC1C=CCC2C(=O)N(c3cccc(C(=O)Nc4ccc(Br)cc4)c3)C(=O)C12 (configuration not stated) | i | x | x | x
CC1=C(C(N)=O)C(c2cccs2)n2nc(-c3cccc(Cl)c3)nc2N1 (configuration not stated) | i | 5.77* | i | i | CHO-K1 ctr=53.2*;KCNQ1 sel pot=-11.4;KCNQ2 pot conf=-4.2;Kir2-1 sel=-37.7;KCNQ2 W236L pot=0.9%*
Oc1c(Cl)cc(Cl)c2cccnc12 | i | 7.78* | i | 176.0%* | CHO-K1 ctr=-12.3;KCNQ1 sel pot=-14.8;KCNQ2 pot conf=11.3*;Kir2-1 sel=-12.0;KCNQ2 W236L pot=i
Cc1ccc(C(C)NC(=O)c2cccs2)cc1 (configuration not stated) | i | 1.82 | x | x
COc1ccccc1CCNC(=O)COc1cccc2c1OC(C)(C)C2 | i | x | 49.5%* | 62.5%*
CCOC(=O)C1=C(COC(=O)CCOc2ccc(C)cc2)NC(=O)NC1C (configuration not stated) | i | 0.04 | x | x
Cc1ccc(NC(=O)CC(O)(C(F)(F)F)C(F)(F)F)c(Br)c1 | i | 8.74* | i | i | CHO-K1 ctr=54.3*;KCNQ1 sel pot=53.9*;KCNQ2 pot conf=31.2*;Kir2-1 sel=-38.8;KCNQ2 W236L pot=i
CC(=O)CN1Cc2ccccc2/C1=N\C(=O)Nc1ccccc1 | i | 1.03 | x | x
O=C(COc1ccc(Br)cc1)N1CCOCC1 | i | x | x | x
CN(C)CCCOC(=O)c1sc2ccccc2c1Cl | i | x | 29.0%* | i
COc1cc(C)c(C(=O)Oc2cc(C)c(C(=O)O)c(O)c2C)c(O)c1C | i | 5.25 | x | x
CC(NCCC(c1ccccc1)c1ccccc1)c1ccccc1 (configuration not stated) | i | 0.97 | 43.5%* | i
CCC(C)c1ccccc1OCCCNC1CCCC1 (configuration not stated) | i | 1.29 | 63.0%* | i
CC(C)(C)C(=O)/C=C/Nc1ccccc1O | i | 8.99* | i | 71.0%* | CHO-K1 ctr=-12.2;KCNQ1 sel pot=78.4*;KCNQ2 pot conf=59.3*;Kir2-1 sel=-13.7;KCNQ2 W236L pot=1.6%*
CCc1ccc(Nc2n[n+](-c3ccccc3)c(/C=C/c3ccccc3)s2)cc1 | i | x | 73.5%* | i
CC(=O)NC12CC3CC(C1)CC(C(=O)Nc1nc4ccc(S(C)(=O)=O)cc4s1)(C3)C2 | i | x | x | x
Cc1ccc(C)c(NC(=S)NNC(=O)c2csc3c2CCCC3)c1 | i | 2.6 | x | x
CNC(=O)CC1C(=O)N(c2ccc(OC)cc2)C(=S)N1NC(=O)c1cccc(F)c1 (configuration not stated) | i | x | x | x
O=C(CC1CC2CCC1C2)NCCc1ccc(Cl)cc1 (configuration not stated) | i | 5.92* | x | x | CHO-K1 ctr=-0.3;KCNQ1 sel pot=-16.7;KCNQ2 pot conf=0.8*;Kir2-1 sel=-74.7;KCNQ2 W236L pot=i
O=C(NN1C(=O)C2C(c3ccccc3)C=CC(c3ccccc3)C2C1=O)c1ccncc1 (configuration not stated) | i | 6.51* | i | i | CHO-K1 ctr=-0.6;KCNQ1 sel pot=-6.7;KCNQ2 pot conf=72.5*;Kir2-1 sel=-40.6;KCNQ2 W236L pot=i
SMILES | KCNQ2 inh | KCNQ2 pot | Kir21 confirm | HEK293 Tl flux | others
CCN(CC)CC(C)OC(=O)COc1ccc(OC)cc1 (configuration not stated) | i | 0.91 | x | x
O=C(CSc1nnc(COc2ccc(F)cc2)o1)N1CCCCC1 | i | 0.66 | x | x
Cc1c(NC(=S)NC(=O)c2cccc(Br)c2)c(=O)n(-c2ccccc2)n1C | i | x | x | x
N=c1n(CCN2CCCCC2)c2ccccc2n1CC(O)c1cccc(Br)c1 (configuration not stated) | i | x | 39.5%* | i
O=[N+]([O-])c1c(NCCCO)cc(Sc2nc3ccccc3s2)c2nonc12 | i | x | x | x
CCOc1ccc(-n2cc(-c3ccccc3)c3c(=O)[nH]cnc32)cc1 | i | 0.58 | x | x
O=C(Cc1ccccc1)Nc1ccc(N2CCCC2)cc1 | i | 1.84 | x | x
Cc1ccc(N2CC(C(=O)Nc3nnc(SCC(=O)N4CCOCC4)s3)CC2=O)cc1 (configuration not stated) | i | 0.68 | x | x
N#CCN1CCC(c2cc(-c3ccco3)n[nH]2)CC1 | i | 0.45 | x | x
O=C(COc1ccc(Cl)cc1[N+](=O)[O-])N/N=C/c1cccs1 | i | x | x | x
N/C(=N\OC(=O)CC1CCCCC1)c1ccc(Br)cc1 | i | x | x | x
Cc1cccc(C(=O)NNC(=O)c2ccccc2)c1 | i | 0.1 | x | x
COC(=O)C1(O)CC(CC(C)C)=NN1C(=O)c1ccccc1 (configuration not stated) | i | 8.84* | i | i | CHO-K1 ctr=8.6*;KCNQ1 sel pot=-10.2;KCNQ2 pot conf=23.0*;Kir2-1 sel=-42.0;KCNQ2 W236L pot=i
CC1CCc2c(sc(NS(=O)(=O)c3ccccc3)c2C(=O)OC(C)C)C1 (configuration not stated) | i | 4.06 | i | i
CCOC(=O)C1(CCOC)CCN(C(=O)c2ccc(CSC)o2)CC1 | i | x | x | x
CCCCn1c(-c2ccncc2)nc2c1c(=O)[nH]c(=O)n2CC(C)C | i | x | x | x
Cc1ccc(-c2nnc(SCc3ccc(C#N)cc3)n2Cc2ccco2)cc1 | i | x | x | x
COc1ccc(-c2[nH]ncc2CN(CCO)Cc2cccs2)c(F)c1 | i | 1.25 | x | x
CN(C(=O)COC(=O)c1cccc(S(=O)(=O)N2CCOCC2)c1)C1CCS(=O)(=O)C1 (configuration not stated) | i | x | x | x
Cc1ccc(S(=O)(=O)c2ccc(C)cc2)cc1 | i | 0.96 | x | x
Cc1ccc(NC(=O)/C=C\C(=O)O)c([N+](=O)[O-])c1 | i | x | x | x
Cc1[nH][nH]c(=O)c1C(c1ccc(-c2cccc(C(=O)O)c2)o1)c1c(C)[nH][nH]c1=O | i | x | x | x
O=C(OCC(=O)N1CCOCC1)c1ccc(Br)cc1 | i | 0.39 | x | x
O=C(CSc1ncn[nH]1)N/N=C/c1ccc(C(F)(F)F)cc1 | i | 0.45 | x | x
COc1ccc(NC(=S)NC(=O)c2ccc(Br)o2)cc1 | i | 8.52* | i | 199.5%* | CHO-K1 ctr=-5.6;KCNQ1 sel pot=-4.5;KCNQ2 pot conf=38.9*;Kir2-1 sel=-22.9;KCNQ2 W236L pot=i
CCOC(=O)C1CCN(C(=O)c2cccc(Cl)c2)CC1 | i | 0.56 | x | x
NS(=O)(=O)c1ccc(CCNC(c2ccccc2)c2ccccc2)cc1 | i | 0.51 | x | x
